Experimental data: PubChem BioAssay AID493242 (Broad Institute, 2011)
Measured potencies and affinities stand elsewhere. Active and inactive are the calls of the source. How the calls were made is not given here.

Biological target: Replicative DNA helicase DnaB (Mycobacterium tuberculosis (strain ATCC 25618 / H37Rv)) (UniProt P9WMR3)
Experiment: Replicative DNA helicase DnaB intein splicing, Mycobacterium tuberculosis, inhibitor dose response, secondary (AID 493242)

Replicative DNA helicase DnaB (Mycobacterium tuberculosis (strain ATCC 25618 / H37Rv)), sequence (P9WMR3 whole entry, looked up): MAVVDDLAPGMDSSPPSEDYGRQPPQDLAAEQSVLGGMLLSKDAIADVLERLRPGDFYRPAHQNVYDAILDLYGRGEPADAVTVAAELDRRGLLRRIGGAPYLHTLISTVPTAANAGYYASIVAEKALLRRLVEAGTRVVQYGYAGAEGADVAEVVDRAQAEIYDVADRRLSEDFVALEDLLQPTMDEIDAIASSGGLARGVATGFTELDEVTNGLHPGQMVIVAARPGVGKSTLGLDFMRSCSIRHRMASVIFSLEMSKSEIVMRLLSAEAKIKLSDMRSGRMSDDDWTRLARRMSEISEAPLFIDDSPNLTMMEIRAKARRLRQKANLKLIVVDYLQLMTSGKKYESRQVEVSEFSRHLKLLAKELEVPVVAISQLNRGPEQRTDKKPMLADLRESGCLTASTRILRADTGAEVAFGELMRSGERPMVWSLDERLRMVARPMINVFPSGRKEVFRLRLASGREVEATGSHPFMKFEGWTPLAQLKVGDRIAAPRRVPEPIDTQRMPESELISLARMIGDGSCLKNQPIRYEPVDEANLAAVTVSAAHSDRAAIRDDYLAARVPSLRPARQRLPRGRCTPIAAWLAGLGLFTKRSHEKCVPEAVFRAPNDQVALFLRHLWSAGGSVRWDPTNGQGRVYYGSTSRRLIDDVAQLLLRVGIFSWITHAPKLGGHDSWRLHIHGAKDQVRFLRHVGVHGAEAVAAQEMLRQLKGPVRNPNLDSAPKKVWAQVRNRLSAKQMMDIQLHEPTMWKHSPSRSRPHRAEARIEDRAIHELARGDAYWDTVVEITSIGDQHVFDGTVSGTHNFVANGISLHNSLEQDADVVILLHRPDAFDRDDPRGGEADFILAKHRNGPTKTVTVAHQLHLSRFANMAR

Question: Nc1cn(-c2ccccc2)nc1-c1ccc(F)cc1 was tested. Which outcome did it give?
Answer: inactive
